These results are taken from article PMC11102866, “Nucleosome-bound NR5A2 structure reveals pioneer factor mechanism by DNA minor groove anchor competition”.

Where a chain is given by its changes, count along the chain named. In names and notes the source's numbering stands.

The target of assay [1] is NR5A2 wild type;histone octamer (Homo sapiens;, UniProt O00482;C0HKE1;Q6ZWY9;P84244;P62806 1-541;2-130;2-126;2-136;2-103, |). The assay is described as follows: SeEN-seq (EMSA of nucleosome library followed by sequencing); 0.8 uM human NR5A2; 20 mM Tris-HCl pH 7.5, 120 mM NaCl, 1 mM MgCl2, 10 uM ZnCl2, 1 mM DTT, 100 ug/ml BSA, room temperature, 30 min; 0.1 uM nucleosome library; high values mean tight binding.

Assay [2] deals with mouse Nr5a2 wild type;histone octamer (Mus musculus;, UniProt P45448;C0HKE1;Q6ZWY9;P84244;P62806 1-560;2-130;2-126;2-136;2-103, |). The assay is described as follows: SeEN-seq (EMSA of nucleosome library followed by sequencing); 1.2 uM mouse Nr5a2; 20 mM Tris-HCl pH 7.5, 120 mM NaCl, 1 mM MgCl2, 10 uM ZnCl2, 1 mM DTT, 100 ug/ml BSA, room temperature, 30 min; 0.1 uM nucleosome library; high values mean tight binding. (In EMSA bound probe runs differently from free probe, usually more slowly.)

B1: 30 (nucleosome)
DNA 1: ATCCTGGAGAATCCCGGTGCCGAGGCCGCTCATCAAGGCCAAGACAGCTCTAGCACCGCTTAAACGCACGTACGCGCTGTCCCCCGCGTTTTAACCGCCAAGGGGATTACTCCCTAGTCTCCAGGCACGTGTCAGATATATACATCCTGTGAT
DNA 2: ATCACAGGATGTATATATCTGACACGTGCCTGGAGACTAGGGAGTAATCCCCTTGGCGGTTAAAACGCGGGGGACAGCGCGTACGTGCGTTTAAGCGGTGCTAGAGCTGTCTTGGCCTTGATGAGCGGCCTCGGCACCGGGATTCTCCAGGAT
modifications: reconstituted with mouse histones H2A, H2B, H3.3 and H4
Take B1: the binding signal in assay [1] is 0.787 log2 enrichment (bound/unbound, relative to Widom 601); in assay [2], 0.718 log2 enrichment (bound/unbound, relative to Widom 601).

B2: 28 (nucleosome)
DNA 1: ATCCTGGAGAATCCCGGTGCCGAGGCCGCTTCAAGGCCAGTAGACAGCTCTAGCACCGCTTAAACGCACGTACGCGCTGTCCCCCGCGTTTTAACCGCCAAGGGGATTACTCCCTAGTCTCCAGGCACGTGTCAGATATATACATCCTGTGAT
DNA 2: ATCACAGGATGTATATATCTGACACGTGCCTGGAGACTAGGGAGTAATCCCCTTGGCGGTTAAAACGCGGGGGACAGCGCGTACGTGCGTTTAAGCGGTGCTAGAGCTGTCTACTGGCCTTGAAGCGGCCTCGGCACCGGGATTCTCCAGGAT
modifications: reconstituted with mouse histones H2A, H2B, H3.3 and H4
Take B2: the binding signal was 0.697 log2 enrichment (bound/unbound, relative to Widom 601) in assay [1] and 0.72 log2 enrichment (bound/unbound, relative to Widom 601) in assay [2].

B3: 26 (nucleosome)
DNA 1: ATCCTGGAGAATCCCGGTGCCGAGGCCGTCAAGGCCATCGTAGACAGCTCTAGCACCGCTTAAACGCACGTACGCGCTGTCCCCCGCGTTTTAACCGCCAAGGGGATTACTCCCTAGTCTCCAGGCACGTGTCAGATATATACATCCTGTGAT
DNA 2: ATCACAGGATGTATATATCTGACACGTGCCTGGAGACTAGGGAGTAATCCCCTTGGCGGTTAAAACGCGGGGGACAGCGCGTACGTGCGTTTAAGCGGTGCTAGAGCTGTCTACGATGGCCTTGACGGCCTCGGCACCGGGATTCTCCAGGAT
modifications: reconstituted with mouse histones H2A, H2B, H3.3 and H4
Take B3: the binding signal in assay [1] was 0.635 log2 enrichment (bound/unbound, relative to Widom 601); in assay [2], 0.66 log2 enrichment (bound/unbound, relative to Widom 601).

B4: 27 (nucleosome)
DNA 1: B2 DNA 1 with T31C, C32A, A34G, G36C, C38A, A39C
DNA 2: B2 DNA 2 with T115G, G116T, C118G, T120C, G122T, A123G
modifications: reconstituted with mouse histones H2A, H2B, H3.3 and H4
Take B4: the binding signal is 0.842 log2 enrichment (bound/unbound, relative to Widom 601) in assay [1] and 0.575 log2 enrichment (bound/unbound, relative to Widom 601) in assay [2].

B5: 31 (nucleosome)
DNA 1: B1 DNA 1 with T33A, C34T, A35C, G37A, C39G, A41C
DNA 2: B1 DNA 2 with T113G, G115C, C117T, T119G, G120A, A121T
modifications: reconstituted with mouse histones H2A, H2B, H3.3 and H4
With B5, the binding signal in assay [1] is 0.845 log2 enrichment (bound/unbound, relative to Widom 601); in assay [2] it was 0.725 log2 enrichment (bound/unbound, relative to Widom 601).

B6: 20 (nucleosome)
DNA 1: ATCCTGGAGAATCCCGGTGCCGTCAAGGCCAAATTGGTCGTAGACAGCTCTAGCACCGCTTAAACGCACGTACGCGCTGTCCCCCGCGTTTTAACCGCCAAGGGGATTACTCCCTAGTCTCCAGGCACGTGTCAGATATATACATCCTGTGAT
DNA 2: ATCACAGGATGTATATATCTGACACGTGCCTGGAGACTAGGGAGTAATCCCCTTGGCGGTTAAAACGCGGGGGACAGCGCGTACGTGCGTTTAAGCGGTGCTAGAGCTGTCTACGACCAATTTGGCCTTGACGGCACCGGGATTCTCCAGGAT
modifications: reconstituted with mouse histones H2A, H2B, H3.3 and H4
With B6, the binding signal was 1.09 log2 enrichment (bound/unbound, relative to Widom 601) in assay [1] and 1.09 log2 enrichment (bound/unbound, relative to Widom 601) in assay [2].

B7: 18 (nucleosome)
DNA 1: ATCCTGGAGAATCCCGGTGCTCAAGGCCATCAATTGGTCGTAGACAGCTCTAGCACCGCTTAAACGCACGTACGCGCTGTCCCCCGCGTTTTAACCGCCAAGGGGATTACTCCCTAGTCTCCAGGCACGTGTCAGATATATACATCCTGTGAT
DNA 2: ATCACAGGATGTATATATCTGACACGTGCCTGGAGACTAGGGAGTAATCCCCTTGGCGGTTAAAACGCGGGGGACAGCGCGTACGTGCGTTTAAGCGGTGCTAGAGCTGTCTACGACCAATTGATGGCCTTGAGCACCGGGATTCTCCAGGAT
modifications: reconstituted with mouse histones H2A, H2B, H3.3 and H4
For B7, the binding signal in assay [1] is 1.7 log2 enrichment (bound/unbound, relative to Widom 601); in assay [2], 2.1 log2 enrichment (bound/unbound, relative to Widom 601).

B8: 21 (nucleosome)
DNA 1: B6 DNA 1 with T23A, C24T, A25C, G27A, C29G, A31C
DNA 2: B6 DNA 2 with T123G, G125C, C127T, T129G, G130A, A131T
modifications: reconstituted with mouse histones H2A, H2B, H3.3 and H4
As for B8, the binding signal was 1.08 log2 enrichment (bound/unbound, relative to Widom 601) in assay [1] and 1.08 log2 enrichment (bound/unbound, relative to Widom 601) in assay [2].

B9: 22 (nucleosome)
DNA 1: B6 DNA 1 with T23A, C24G, A25T, A26C, G27A, G28A, C29G, C30G, A31C, A32C
DNA 2: B7 DNA 2 with T122G, A124C, T125C, G126T, G127T, C128G, C129A, T130C, G132C, A133G
modifications: reconstituted with mouse histones H2A, H2B, H3.3 and H4
With B9, the binding signal in assay [1] is 1.02 log2 enrichment (bound/unbound, relative to Widom 601); in assay [2], 0.698 log2 enrichment (bound/unbound, relative to Widom 601).

B10: 19 (nucleosome)
DNA 1: B6 DNA 1 with G22T, T23C, C24A, A26G, G28C, C30A, A31C
DNA 2: B7 DNA 2 with A124T, T125G, G127C, C129T, T131G, G132A, A133G
modifications: reconstituted with mouse histones H2A, H2B, H3.3 and H4
Take B10: the binding signal was 1.35 log2 enrichment (bound/unbound, relative to Widom 601) in assay [1] and 1.28 log2 enrichment (bound/unbound, relative to Widom 601) in assay [2].

B11: 23 (nucleosome)
DNA 1: B2 DNA 1 with C26T, G28A, C29A, T30G, T31G, A33C, G35T, C37G, C38T, A39C
DNA 2: B7 DNA 2 with A120T, T121G, T122G, G123C, A124C, G126T, C128A, T130C, G132C, A133G
modifications: reconstituted with mouse histones H2A, H2B, H3.3 and H4
As for B11, the binding signal in assay [1] is 1.81 log2 enrichment (bound/unbound, relative to Widom 601); in assay [2], 2.16 log2 enrichment (bound/unbound, relative to Widom 601).

B12: 3 (nucleosome)
DNA 1: ATCCTTCAAGGCCACGGTGCCGAGGCCGCTCAATTGGTCGTAGACAGCTCTAGCACCGCTTAAACGCACGTACGCGCTGTCCCCCGCGTTTTAACCGCCAAGGGGATTACTCCCTAGTCTCCAGGCACGTGTCAGATATATACATCCTGTGAT
DNA 2: ATCACAGGATGTATATATCTGACACGTGCCTGGAGACTAGGGAGTAATCCCCTTGGCGGTTAAAACGCGGGGGACAGCGCGTACGTGCGTTTAAGCGGTGCTAGAGCTGTCTACGACCAATTGAGCGGCCTCGGCACCGTGGCCTTGAAGGAT
modifications: reconstituted with mouse histones H2A, H2B, H3.3 and H4
With B12, the binding signal in assay [1] is 6.62 log2 enrichment (bound/unbound, relative to Widom 601); in assay [2], 5.04 log2 enrichment (bound/unbound, relative to Widom 601).

B13: 24 (nucleosome)
DNA 1: ATCCTGGAGAATCCCGGTGCCGAGGCTCAAGGCCAGGTCGTAGACAGCTCTAGCACCGCTTAAACGCACGTACGCGCTGTCCCCCGCGTTTTAACCGCCAAGGGGATTACTCCCTAGTCTCCAGGCACGTGTCAGATATATACATCCTGTGAT
DNA 2: ATCACAGGATGTATATATCTGACACGTGCCTGGAGACTAGGGAGTAATCCCCTTGGCGGTTAAAACGCGGGGGACAGCGCGTACGTGCGTTTAAGCGGTGCTAGAGCTGTCTACGACCTGGCCTTGAGCCTCGGCACCGGGATTCTCCAGGAT
modifications: reconstituted with mouse histones H2A, H2B, H3.3 and H4
Consider B13, for which the binding signal is 0.706 log2 enrichment (bound/unbound, relative to Widom 601) in assay [1] and 0.642 log2 enrichment (bound/unbound, relative to Widom 601) in assay [2].

B14: 25 (nucleosome)
DNA 1: B3 DNA 1 with G28T, T29C, C30A, A32G, G34C, C36A, A37G
DNA 2: B13 DNA 2 with C118T, T119G, G121C, C123T, T125G, G126A, A127G
modifications: reconstituted with mouse histones H2A, H2B, H3.3 and H4
Consider B14, for which the binding signal in assay [1] is 0.708 log2 enrichment (bound/unbound, relative to Widom 601); in assay [2], 0.587 log2 enrichment (bound/unbound, relative to Widom 601).

B15: 29 (nucleosome)
DNA 1: B1 DNA 1 with A32T, T33C, C34A, A36G, G38C, C40A, A41T
DNA 2: B2 DNA 2 with C114T, T115G, G117C, C119T, T121G, G122A, A123G
modifications: reconstituted with mouse histones H2A, H2B, H3.3 and H4
In the case of B15, the binding signal was 0.778 log2 enrichment (bound/unbound, relative to Widom 601) in assay [1] and 0.664 log2 enrichment (bound/unbound, relative to Widom 601) in assay [2].
